PubChem BioAssay (Tox21)
Values joined by “and” are separate entries in the source; they are usually repeats but may differ in a detail not shown here. Equal entries are not always repeated. Where a structure was tested more than once in an assay, its records may differ in their call. Active and inactive are the calls of the source. Entries that show only a call come without a potency. Unless noted, the call rests on the fitted dose curve; in most records, active means well fitted curve in the direction sought with a large enough effect in the repeat runs; inconclusive means weak or mixed curves; inactive means no such curve, though single readings can be large; an effect the other way counts as inactive or inconclusive.

Key:
[1] = qHTS assay to identify small molecule antagonists of the thyroid receptor (TR) signaling pathway - cell viability counter screen (AID 743064); further: nearly all actives have a fitted effect of over 50% in size
How it was run: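 Viability of T3-stimulated (1 nM final) GH3.TRE-Luc cells is measured by CellTiter-Fluor fluorescence after 23.5 h compound exposure at 37 °C plus 30 min reagent incubation.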

[2] = qHTS assay to identify small molecule antagonists of the thyroid receptor (TR) signaling pathway (AID 743065); further: nearly all actives have a fitted effect of over 55% in size
How it was run: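 Antagonism measured as loss of luciferase signal in GH3 cells stably carrying a TRE-luciferase reporter, co-treated with compound and T3 (1 nM final) for 23.5 h at 37 C. Viability was read in the same well by CellTiter-Fluor.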

[3] = tested on: thyroid hormone receptor (rat, GH3 cells); test: qHTS assay to identify small molecule agonists of the thyroid receptor (TR) signaling pathway (AID 743066; calls by dose curve)
[4] = qHTS assay to identify small molecule antagonists of the estrogen receptor alpha (ER-alpha) signaling pathway - cell viability counter screen (AID 743074; calls by dose curve;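 further: HEK293 cells carrying ER-alpha-UAS-bla reporter stimulated with 17beta-estradiol; nearly all actives have a fitted effect of over 45% in size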)
[5] = qHTS assay to identify small molecule antagonists of the estrogen receptor alpha (ER-alpha) signaling pathway using the BG1 cell line - cell viability counter screen (AID 743081);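 further: compound given together with 17beta-estradiol as the ER stimulus; nearly all actives have a fitted effect of over 45% in size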
Aromatase (Homo sapiens) = Aromatase (Homo sapiens) (UniProt P11511); test: qHTS assay to identify aromatase inhibitors (AID 743083); further: nearly all actives have a fitted effect of over 55% in size
[6] = molecular target: Estrogen receptor (Homo sapiens) (UniProt P03372); test: qHTS assay to identify small molecule agonists of the estrogen receptor alpha (ER-alpha) signaling pathway (AID 743075; calls by dose curve)
[7] = molecular target: Estrogen receptor (Homo sapiens) (UniProt P03372); test: qHTS assay to identify small molecule antagonists of the estrogen receptor alpha (ER-alpha) signaling pathway (AID 743069; active means well fitted curve in the direction sought with a large enough effect in the signal ratio in the repeat runs, not every such curve was filed as active; inconclusive means weak or mixed curves, or effect the other way; inactive means no such curve, though single readings can be large or run the other way; the % refers to the signal ratio)
How it was run: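 Compound effects are measured against 17beta-estradiol stimulation in HEK293 cells with a UAS-controlled beta-lactamase reporter for ER-alpha. Exposure lasts 18 hr at 37C; LiveBLAzer B/G FRET substrate follows for 2 hr at room temperature.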

[8] = molecular target: Estrogen receptor (Homo sapiens) (UniProt P03372); test: qHTS assay to identify small molecule agonists of the estrogen receptor alpha (ER-alpha) signaling pathway using the BG1 cell line (AID 743079); conditions: BG1Luc4E2 cells, ERE-luciferase agonist, 22 h; activation: at 70.3 µM (top of the series) unless noted; further: nearly all actives have a fitted effect of over 20% in size
[9] = qHTS assay to identify small molecule antagonists of the estrogen receptor alpha (ER-alpha) signaling pathway using the BG1 cell line (AID 743080; calls by dose curve;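 further: BG1 cells stimulated with 17beta-estradiol alongside compound; nearly all actives have a fitted effect of over 25% in size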)
How it was run: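 Seeding, 24 h rest, compound transfer from DMSO, 17beta-estradiol addition, 21.5 h incubation, CellTiter-Fluor (30 min, 37 C), then ONE-Glo (30 min, room temperature): this sequence was run on BG1-Luc-4E2 reporter cells.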
Potency means the concentration at half of the fitted maximal effect.

Sequence of Aromatase (Homo sapiens) (P11511 whole entry, looked up): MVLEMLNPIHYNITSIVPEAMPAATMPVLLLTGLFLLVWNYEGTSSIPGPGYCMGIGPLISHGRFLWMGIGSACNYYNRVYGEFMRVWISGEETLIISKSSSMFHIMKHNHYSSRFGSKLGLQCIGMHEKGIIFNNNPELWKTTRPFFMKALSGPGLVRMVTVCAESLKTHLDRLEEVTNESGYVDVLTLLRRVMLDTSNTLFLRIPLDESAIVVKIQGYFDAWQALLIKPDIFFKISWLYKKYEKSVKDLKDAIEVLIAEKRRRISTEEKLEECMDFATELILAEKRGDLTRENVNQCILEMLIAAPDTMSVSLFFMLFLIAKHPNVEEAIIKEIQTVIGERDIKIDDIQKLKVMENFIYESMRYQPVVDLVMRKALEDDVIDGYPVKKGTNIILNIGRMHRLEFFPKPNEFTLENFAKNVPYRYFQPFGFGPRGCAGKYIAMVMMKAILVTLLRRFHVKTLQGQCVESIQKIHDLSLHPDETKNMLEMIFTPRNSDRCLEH
Sequence of Estrogen receptor (Homo sapiens) (P03372 whole entry, looked up): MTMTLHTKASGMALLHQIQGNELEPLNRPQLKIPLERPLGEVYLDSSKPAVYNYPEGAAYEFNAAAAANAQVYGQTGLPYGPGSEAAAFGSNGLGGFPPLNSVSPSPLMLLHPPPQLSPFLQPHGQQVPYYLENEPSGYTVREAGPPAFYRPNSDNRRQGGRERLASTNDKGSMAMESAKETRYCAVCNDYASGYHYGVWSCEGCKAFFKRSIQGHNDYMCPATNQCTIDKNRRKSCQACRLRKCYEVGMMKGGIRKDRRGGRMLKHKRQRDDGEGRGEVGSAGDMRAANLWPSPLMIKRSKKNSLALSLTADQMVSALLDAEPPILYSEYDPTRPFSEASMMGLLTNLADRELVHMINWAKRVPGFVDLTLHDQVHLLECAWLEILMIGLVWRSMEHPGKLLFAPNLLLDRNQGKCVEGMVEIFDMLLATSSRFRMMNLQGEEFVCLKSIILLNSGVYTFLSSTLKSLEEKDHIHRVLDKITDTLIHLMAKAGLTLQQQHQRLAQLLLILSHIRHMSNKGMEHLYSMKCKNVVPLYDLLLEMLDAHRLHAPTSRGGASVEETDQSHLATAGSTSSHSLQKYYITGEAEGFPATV

| Structure (SMILES) | Potency [1] | Potency [2] | Potency [3] | Potency [4] | Potency [5] | Potency (Aromatase (Homo sapiens)) | Potency [6] | Potency [7] | Potency [8] | Potency [9] |
| --- | --- | --- | --- | --- | --- | --- | --- | --- | --- | --- |
| ClC(Cl)(Cl)Br | inactive | inactive | inactive | inactive | inactive | inactive |  |  |  |  |
| O=[N+]([O-])c1ccc(Cl)c([N+](=O)[O-])c1 | 15.6 µM (active) and 6.11 µM (active) | 4.39 µM (active) and 4.86 µM (active) | inactive | 49.7 µM (active) and 24.5 µM (active) | 62.1 µM (active) and 61.1 µM (active) | 6.21 µM (active) and 8.63 µM (active) | inactive |  |  |  |
| Nc1ccc2ccccc2c1 | inactive | inactive | inactive |  | inactive | inactive | inactive | inactive | inactive |  |
| C=CC(=O)OCC(CC)(COC(=O)C=C)COC(=O)C=C | 4.99 µM (active) and 6.86 µM (active) | 3.15 µM (active) and 4.33 µM (active) | inactive | 56.4 µM (active) and 54.9 µM (active) | 79 µM (active) and 54.5 µM (active) | 4.99 µM (active) and 6.86 µM (active) | 22.5 µM [inconclusive] (active) and 9.77 µM [inconclusive] (active) |  |  |  |
| CC(C)(O)C(=O)Nc1ccc([N+](=O)[O-])c(C(F)(F)F)c1 | inactive | 62.4 µM (active) | inactive | inactive |  | inactive | inactive |  |  | 55.6 µM (active) |
| Clc1ccccc1-c1nnc(-c2ccccc2Cl)nn1 | inactive | inactive | inactive | inactive | inactive | inactive | inactive |  | 27.1 µM (active) and 43.1 µM (active) |  |
| NC(=O)CN1CCCC1=O | inactive | inactive | inactive | inactive | inactive | inactive |  |  |  |  |
| NN=C(N)N | inactive | inactive | inactive | inactive | inactive | inactive |  |  |  |  |
| CCCCCCCCCc1ccc(O)cc1 | 39 µM (active) | 30.9 µM (active) | inactive |  | inactive | 49.1 µM (active) | inactive | inactive | 6.93 µM (active) | inactive |
| Clc1cccc(Cl)c1 | inactive | inactive | inactive | inactive | inactive | inactive |  |  |  |  |
| CC(C)Nc1ccc(Nc2ccccc2)cc1 | 13.3 µM (active) and 30.6 µM (active) | 11.9 µM (active) and 30.5 µM (active) and 17.2 µM (active) | inactive | 48.8 µM (active) and 43.6 µM (active) | inactive | 13.3 µM (active) and 27.2 µM (active) | inactive |  |  |  |
| COP(=O)(NC(C)=O)SC (centres undefined) | inactive | inactive | inactive | inactive | inactive | inactive |  |  |  |  |
| CC(O)CN(CC(C)O)CC(C)O (centres undefined) | inactive | inactive | inactive | inactive | inactive | inactive |  |  |  |  |
| CCC(=O)Nc1ccc(Cl)c(Cl)c1 | inactive | 49.5 µM (active) | inactive | inactive | inactive | inactive |  |  |  |  |
| CS(=O)(=O)NC(=O)c1cc(Oc2ccc(C(F)(F)F)cc2Cl)ccc1[N+](=O)[O-] | inactive | inactive | inactive | inactive | inactive | inactive |  |  |  |  |
| Cc1ccc([N+](=O)[O-])cc1 | inactive | inactive | inactive |  | inactive | inactive | inactive | inactive | inactive | inactive |
| ClCC(Cl)CCl | inactive | inactive | inactive | inactive | inactive |  |  |  |  |  |
| CCOP(=O)(OCC)OCC | inactive | inactive | inactive | inactive | inactive | inactive |  |  |  |  |
| CC(C)(c1ccccc1)c1ccc(O)c(C(C)(C)c2ccccc2)c1 | 13.6 µM (active) and 12.2 µM (active) | 15.2 µM (active) and 13.7 µM (active) | 1.52 µM (active) | 54.9 µM (active) | 60.6 µM (active) and inactive | 60.6 µM (active) |  | inactive |  |  |

| Structure (SMILES) | Potency [1] | Potency [2] | Potency [3] | Potency [4] | Potency [5] | Potency (Aromatase (Homo sapiens)) | Potency [6] | Potency [7] | Potency [8] | Potency [9] |
| --- | --- | --- | --- | --- | --- | --- | --- | --- | --- | --- |
| CC1CC(=O)O1 (centres undefined) | inactive | inactive | inactive | inactive | inactive | inactive |  |  |  |  |
| CCNCC | inactive | inactive | inactive | inactive | inactive | inactive |  |  |  |  |
| Oc1ccc(Cl)cc1Cc1ccccc1 | 48.6 µM (active) and 36.7 µM (active) | 54.5 µM (active) and 43.3 µM (active) | inactive | inactive and 49 µM (active) and 12.4 µM (active) | inactive | 27.3 µM (active) and 30.9 µM (active) |  |  |  |  |
| [Cl-].[Cl-].[Cl-].[Fe+3] | inactive | inactive | inactive | inactive | inactive | inactive |  |  |  |  |
| O=S(=O)(O)C(F)(F)C(F)(F)C(F)(F)C(F)(F)C(F)(F)C(F)(F)C(F)(F)C(F)(F)F | 47.2 µM (active) | 51.9 µM (active) and 61.1 µM (active) | inactive | inactive | inactive | inactive |  |  |  |  |
| Oc1ccc(Cl)cc1Cl | inactive | inactive | inactive |  | inactive | inactive | inactive | inactive | inactive | inactive |
| Nc1ncn[nH]1 | inactive | inactive | inactive | inactive | inactive | inactive |  |  |  |  |
| C=CC(Cl)CCl (centres undefined) | inactive | inactive | inactive | inactive | inactive | inactive |  |  |  |  |
| O=P(OCCCl)(OCCCl)OCCCl | inactive | inactive | inactive | inactive | inactive | inactive |  |  |  |  |
| ClCc1ccccn1 | inactive | inactive | inactive |  | inactive | inactive | inactive | inactive | inactive | inactive |
| COP(=S)(OC)Oc1ccc(Sc2ccc(OP(=S)(OC)OC)cc2)cc1 | inactive | inactive | inactive | inactive | inactive | inactive | inactive | 21.9 µM [inconclusive] (active) |  | 29.8 µM (active) |
| Cn1c(-c2ccccc2)cc(-c2ccccc2)[n+]1C | inactive | inactive | inactive |  | inactive | 54.4 µM (active) and 54.5 µM (active) | inactive | inactive |  | 30.6 µM (active) |
| N#Cc1nn(-c2c(Cl)cc(C(F)(F)F)cc2Cl)c(N)c1S(=O)C(F)(F)F (centres undefined) | 29.8 µM (active) and 61.5 µM (active) | 26.6 µM (active) and 19.4 µM (active) | inactive | inactive | inactive | 33.5 µM (active) and 19.4 µM (active) | inactive | 17.5 µM [inconclusive] (active) |  | 7.5 µM (active) and 24.5 µM (active) |
| OCCOCCO | inactive | inactive | inactive |  | inactive | inactive | inactive | inactive | inactive | inactive |
| CCOP(=S)(OCC)OP(=S)(OCC)OCC | inactive | inactive | inactive | inactive | inactive | inactive |  |  |  |  |
| COc1ccc(CO)cc1 | inactive | inactive | inactive | inactive | inactive | inactive |  |  |  |  |
| O=C1C(Cl)=C(Cl)C(=O)c2ccccc21 | 30.7 µM (active) and 5.45 µM (active) | 3.07 µM (active) and 3.44 µM (active) | inactive | 43.8 µM (active) and 54.9 µM (active) | inactive | 2.18 µM (active) and 3.86 µM (active) |  |  |  | 30.7 µM (active) and 54.5 µM (active) |
| N#CC(c1ccccc1)c1ccccc1 | inactive | inactive | inactive | inactive | inactive | inactive |  |  |  |  |
